Results published in the supplement of paper PMC8975748.
Counter-ions that a name gives are not always drawn. ± gives the standard deviation of the averaged measurements.

Columns and labels:
[1] = test system: Saccharomyces cerevisiae BY4741 SeMeCo community; assay: mean cell size (pixel area) (pixels); higher = larger cells; details: 10 µM; 24 h; SM minimal medium
How it was run: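 A fluorescent Saccharomyces cerevisiae BY4741 community carrying four plasmids was used, with each plasmid complementing one auxotrophy and bearing a fluorescent marker. An overnight preculture at OD600 = 1.0 was diluted to OD600 = 0.3, and 70 µl went into 384-well plates acoustically predosed with drug (final 10 µM) in SM medium for 24 h. After paraformaldehyde fixation, cells were imaged by automated confocal microscopy and analysed in Harmony, giving the mean cell pixel area per well. Each value is the average of 3 replicates. Same SeMeCo high-content imaging drug screen: Selleck FDA-approved drugs at 10 µM, 24 h in SM medium, 384-well plates, 3 replicates.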

[2] = test system: Saccharomyces cerevisiae BY4741 SeMeCo community; assay: z-score of prototroph abundance vs DMSO median; higher = larger share of this subpopulation than in DMSO controls; details: 10 µM; 24 h; SM minimal medium; subpopulation (auxotrophy): Prototroph
How it was run: (§1)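 Automated confocal microscopy of paraformaldehyde-fixed cells was used to follow a Saccharomyces cerevisiae BY4741 community carrying four plasmids, each restoring one auxotrophy and encoding a distinct fluorescent protein. The community was pre-grown overnight to OD600 1.0, diluted to 0.3, and added at 70 µl to 384-well plates acoustically predosed with library drugs (10 µM final) for 24 h of growth in minimal SM medium. Single-auxotroph fluorescent strains set thresholds and autofluorescence correction, and each subpopulation's abundance was scored as a z-score against the vehicle-well median.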

[3] = test system: Saccharomyces cerevisiae BY4741 SeMeCo community; assay: z-score of subpopulation abundance vs DMSO median, subpopulation auxotrophic for M; higher = larger share of this subpopulation than in DMSO controls; details: 10 µM; 24 h; SM minimal medium; subpopulation (auxotrophy): M
How it was run: as §1

[4] = test system: Saccharomyces cerevisiae BY4741 SeMeCo community; assay: z-score of subpopulation abundance vs DMSO median, subpopulation auxotrophic for L; higher = larger share of this subpopulation than in DMSO controls; details: 10 µM; 24 h; SM minimal medium; subpopulation (auxotrophy): L
How it was run: as §1

[5] = test system: Saccharomyces cerevisiae BY4741 SeMeCo community; assay: z-score of subpopulation abundance vs DMSO median, subpopulation auxotrophic for U; higher = larger share of this subpopulation than in DMSO controls; details: 10 µM; 24 h; SM minimal medium; subpopulation (auxotrophy): U
How it was run: as §1

[6] = test system: Saccharomyces cerevisiae BY4741 SeMeCo community; assay: z-score of subpopulation abundance vs DMSO median, subpopulation auxotrophic for LU; higher = larger share of this subpopulation than in DMSO controls; details: 10 µM; 24 h; SM minimal medium; subpopulation (auxotrophy): LU
How it was run: as §1

[7] = test system: Saccharomyces cerevisiae BY4741 SeMeCo community; assay: z-score of subpopulation abundance vs DMSO median, subpopulation auxotrophic for LM; higher = larger share of this subpopulation than in DMSO controls; details: 10 µM; 24 h; SM minimal medium; subpopulation (auxotrophy): LM
How it was run: as §1

[8] = test system: Saccharomyces cerevisiae BY4741 SeMeCo community; assay: z-score of subpopulation abundance vs DMSO median, subpopulation auxotrophic for HM; higher = larger share of this subpopulation than in DMSO controls; details: 10 µM; 24 h; SM minimal medium; subpopulation (auxotrophy): HM
How it was run: as §1

[9] = test system: Saccharomyces cerevisiae BY4741 SeMeCo community; assay: z-score of subpopulation abundance vs DMSO median, subpopulation auxotrophic for HU; higher = larger share of this subpopulation than in DMSO controls; details: 10 µM; 24 h; SM minimal medium; subpopulation (auxotrophy): HU
How it was run: as §1

[10] = test system: Saccharomyces cerevisiae BY4741 SeMeCo community; assay: z-score of subpopulation abundance vs DMSO median, subpopulation auxotrophic for UM; higher = larger share of this subpopulation than in DMSO controls; details: 10 µM; 24 h; SM minimal medium; subpopulation (auxotrophy): UM
How it was run: as §1

[11] = test system: Saccharomyces cerevisiae BY4741 SeMeCo community; assay: z-score of subpopulation abundance vs DMSO median, subpopulation auxotrophic for HL; higher = larger share of this subpopulation than in DMSO controls; details: 10 µM; 24 h; SM minimal medium; subpopulation (auxotrophy): HL
How it was run: as §1

[12] = test system: Saccharomyces cerevisiae BY4741 SeMeCo community; assay: z-score of subpopulation abundance vs DMSO median, subpopulation auxotrophic for HLU; higher = larger share of this subpopulation than in DMSO controls; details: 10 µM; 24 h; SM minimal medium; subpopulation (auxotrophy): HLU
How it was run: as §1

[13] = test system: Saccharomyces cerevisiae BY4741 SeMeCo community; assay: z-score of subpopulation abundance vs DMSO median, subpopulation auxotrophic for HLM; higher = larger share of this subpopulation than in DMSO controls; details: 10 µM; 24 h; SM minimal medium; subpopulation (auxotrophy): HLM
How it was run: as §1

[14] = test system: Saccharomyces cerevisiae BY4741 SeMeCo community; assay: z-score of subpopulation abundance vs DMSO median, subpopulation auxotrophic for LUM; higher = larger share of this subpopulation than in DMSO controls; details: 10 µM; 24 h; SM minimal medium; subpopulation (auxotrophy): LUM
How it was run: as §1

[15] = test system: Saccharomyces cerevisiae BY4741 SeMeCo community; assay: z-score of subpopulation abundance vs DMSO median, subpopulation auxotrophic for HLUM; higher = larger share of this subpopulation than in DMSO controls; details: 10 µM; 24 h; SM minimal medium; subpopulation (auxotrophy): HLUM
How it was run: as §1

[16] = test system: Saccharomyces cerevisiae BY4741 SeMeCo community; assay: z-score of subpopulation abundance vs DMSO median, subpopulation auxotrophic for H; higher = larger share of this subpopulation than in DMSO controls; details: 10 µM; 24 h; SM minimal medium; subpopulation (auxotrophy): H
How it was run: as §1

[17] = test system: Saccharomyces cerevisiae BY4741 SeMeCo community; assay: z-score of subpopulation abundance vs DMSO median, subpopulation auxotrophic for HUM; higher = larger share of this subpopulation than in DMSO controls; details: 10 µM; 24 h; SM minimal medium; subpopulation (auxotrophy): HUM
How it was run: as §1

SMILES | mean cell size [1] | z-score of prototroph abundance [2] | z-score of subpopulation abundance [3] | z-score of subpopulation abundance [4] | z-score of subpopulation abundance [5] | z-score of subpopulation abundance [6] | z-score of subpopulation abundance [7] | z-score of subpopulation abundance [8] | z-score of subpopulation abundance [9] | z-score of subpopulation abundance [10] | z-score of subpopulation abundance [11] | z-score of subpopulation abundance [12] | z-score of subpopulation abundance [13] | z-score of subpopulation abundance [14] | z-score of subpopulation abundance [15] | z-score of subpopulation abundance [16] | z-score of subpopulation abundance [17]
OCCN1CCN(CCCN2c3ccccc3Sc3ccc(C(F)(F)F)cc32)CC1 [Fluphenazine dihydrochloride] | 12.4 ± 0.097 | -0.57 | -0.08 | 1.3 | -0.38 | 0.63 | 0.55 | 0.59 | 0.37 | -1.12 | 1.51 | 1.24 | 1.11 | 0.9 | 0.51 | – | –
C#C[C@]1(OC(C)=O)CC[C@H]2[C@@H]3CCC4=C[C@@H](OC(C)=O)CC[C@@H]4[C@H]3CC[C@@]21C [Ethynodiol diacetate] | – | – | -0.73 | -0.15 | -1.03 | -0.48 | – | – | – | -0.32 | – | 0.1 | -0.54 | – | 0.38 | -0.43 | -0.26
Fc1ccc([C@@H]2CCNC[C@H]2COc2ccc3c(c2)OCO3)cc1 [Paroxetine mesylate] | 12.1 ± 0.27 | 0.14 | -0.51 | 0.03 | 0.96 | 0.46 | -0.87 | -0.77 | -0.22 | 0.67 | -0.67 | 0 | 0.34 | -0.39 | -0.05 | – | –
CC1=C(C(=O)O)N2C(=O)[C@@H](NC(=O)[C@H](N)C3=CCC=CC3)[C@H]2SC1 [Cephradine monohydrate] | – | 0.03 | -0.02 | -0.33 | 1.31 | 0.27 | -0.77 | -0.39 | – | – | -0.62 | -0.12 | 0.11 | -0.79 | 0.01 | -0.1 | -0.61
C1N2CN3CN1CN(C2)C3 [Methenamine] | – | -0.97 | 0.26 | -0.63 | – | -0.57 | 0.49 | – | 0.2 | 0.8 | -0.01 | -0.02 | 0.4 | 0.29 | -0.16 | – | 0.39
CN(C)c1cc(NC(=O)CNC(C)(C)C)c(O)c2c1CC1CC3C(N(C)C)C(=O)C(C(N)=O)=C(O)C3(O)C(=O)C1=C2O (centres undefined) [Tigecycline] | – | 0.44 | -1.16 | -1.67 | 0.22 | -0.07 | -0.64 | -0.15 | 1.34 | -0.23 | -0.79 | -0.27 | 0.02 | -0.85 | -0.04 | 0.59 | -0.19
CC1(C)S[C@@H]2[C@H](NC(=O)[C@H](N)c3ccccc3)C(=O)N2[C@H]1C(=O)O [Ampicillin Trihydrate] | – | 0.28 | -0.37 | 0.35 | -0.13 | -0.05 | 0.29 | -0.06 | -0.36 | -0.18 | -0.3 | -0.22 | 0.52 | – | -0.25 | 0.41 | 0.13
C[C@@H](CN1CC(=O)NC(=O)C1)N1CC(=O)NC(=O)C1 [Dexrazoxane HCl (ICRF-187, ADR-529)] | – | 0.46 | 0.18 | -1.96 | 0.64 | -0.36 | – | -0.36 | -0.7 | 0.22 | -1.52 | -1.07 | -0.81 | -0.98 | -0.79 | -0.64 | -0.23
CCN1CCN(C(=O)N[C@@H](C(=O)N[C@@H]2C(=O)N3C(C(=O)O)=C(CSc4nnnn4C)CS[C@H]23)c2ccc(O)cc2)C(=O)C1=O [Cefoperazone] | – | 0.07 | 0.6 | 0.4 | – | -0.39 | – | 0.3 | -0.48 | 0.26 | 0.07 | -0.34 | 0.34 | 0.47 | – | 0.43 | -0.49
CN(C)CCC=C1c2ccccc2C(C)(C)c2ccccc21 [Melitracen hydrochloride] | – | 1 | -0.28 | -0.61 | – | -0.8 | -0.58 | -0.45 | -0.73 | -0.21 | -1.23 | -1.72 | -1.11 | -0.83 | – | -1.7 | -0.78
O=C(Nc1c(Cl)cncc1Cl)c1ccc(OC(F)F)c(OCC2CC2)c1 [Roflumilast] | – | 0.36 | 0.29 | -0.2 | 0.07 | 0.34 | -0.1 | -0.18 | 0.22 | 0.24 | -0.5 | -0.37 | -0.77 | – | -0.84 | -0.65 | -0.17
O=C1[C@H]2CCCC[C@H]2C(=O)N1CCCCN1CCN(c2nsc3ccccc23)CC1 [Perospirone hydrochloride] | – | 0.14 | -0.63 | 0.16 | 0.1 | 0.24 | -0.76 | -0.27 | – | – | -0.17 | 0.2 | 0.02 | 0.12 | -0.08 | -0.14 | -0.23
COC1C(O)CC(=O)OC(C)CC=CC=CC(OC2CCC(N(C)C)C(C)O2)C(C)CC(CC=O)C1OC1OC(C)C(OC2CC(C)(O)C(O)C(C)O2)C(N(C)C)C1O (centres undefined) [Spiramycin] | – | 0.08 | -0.36 | -0.29 | 0.01 | -0.46 | -0.48 | -0.27 | 0.31 | – | 0.65 | -0.77 | 0.43 | -0.43 | 0.17 | -0.16 | -0.02
Cc1ccsc1/C=C/C1=NCCCN1C [Morantel tartrate] | – | 0.27 | 0.85 | -1.36 | – | 0.13 | -0.48 | -0.19 | 0.3 | 0.1 | -0.87 | -0.25 | -0.2 | -0.24 | -0.47 | -1.74 | -0.08
